Data on 5 molecules can be found in PubChem BioAssay AID1018 (Sanford-Burnham Center for Chemical Genomics, 2008).

About 15 (0.007%) of roughly 200,000 compounds were called active. No stated cut-off is given here; in the data, active means displacement above about 50%; inactive means the rest. The entries come from a sample that favours actives as a whole.

In the assay the target is E3 ubiquitin-protein ligase XIAP (Homo sapiens) (UniProt P98170). In words: XIAP antagonists, biochemical, IAP family, fluorescence polarization (AID 1018). Particulars: XIAP BIR domain, fluorescence polarization peptide displacement; at 20 µM; stronger effect = higher value.
E3 ubiquitin-protein ligase XIAP (Homo sapiens), sequence (P98170 whole entry, looked up, the tested form may be a part): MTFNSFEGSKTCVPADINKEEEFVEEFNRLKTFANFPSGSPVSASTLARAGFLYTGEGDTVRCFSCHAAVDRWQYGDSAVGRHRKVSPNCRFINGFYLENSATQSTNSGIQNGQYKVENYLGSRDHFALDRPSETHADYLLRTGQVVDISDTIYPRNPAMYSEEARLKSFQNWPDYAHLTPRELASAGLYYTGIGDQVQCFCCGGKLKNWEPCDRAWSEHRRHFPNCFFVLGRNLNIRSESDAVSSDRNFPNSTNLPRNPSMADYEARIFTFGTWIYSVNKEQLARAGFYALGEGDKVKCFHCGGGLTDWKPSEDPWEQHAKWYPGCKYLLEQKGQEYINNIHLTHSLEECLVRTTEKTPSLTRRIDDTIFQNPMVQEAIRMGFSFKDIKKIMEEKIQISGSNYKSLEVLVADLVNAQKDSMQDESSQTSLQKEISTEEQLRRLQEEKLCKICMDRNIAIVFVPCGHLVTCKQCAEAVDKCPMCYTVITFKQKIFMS
For `CCCCCSc1cc(OC)c(CCN(C)C)cc1OC`, the displacement is -2.2% (inactive).

For `CN1C(=O)N(C)C(=O)C2(Cc3cc(N)ccc3N3CCN(c4ccccc4F)CC32)C1=O` (stereo not given), the displacement is 55.4% (active).

`Cc1ccc(-c2nc3ccccc3c(=O)n2-c2ccccn2)cc1`: the displacement was -3% (inactive).

In the case of `CN1C(=O)N(C)C(=O)C2(Cc3ccccc3N3CCOCC32)C1=O` (stereo not given), the displacement is -5.1% (inactive).

In the case of `CN1C(=O)NC(=O)[C@]2(Cc3ccccc3N3CCN(c4ccccc4)CC32)C1=O` (stereo not given in full), the displacement was -2.4% (inactive).
